Reference: PubChem BioAssay (Tox21)
Inconclusive results are not listed. Entries that show only a call come without a potency. Activity calls are given as the source filed them. The call rests on the fitted dose curve.

Assay: p53 small molecule agonists, cell-based qHTS assay: qHTS cell viability counter screen (AID 1963581); further: nearly all actives have a fitted effect of over 45% in size
Conditions: p53RE-bla HCT-116 viability, ATP luminescence, 16 h; series mostly up to 66 µM
Description: National Center for Advancing Translational Sciences [NCATS]
Division of Preclinical Innovation [DPI]
U.S. Environmental Protection Agency [EPA]
National Institutes of Environmental Health Sciences [NIEHS]
National Toxicology Program [NTP]
U.S. Food and Drug Administration [FDA]
p53, a tumor suppressor protein, is activated following cellular insult, including DNA damage and other cellular stresses. The activation of p53 regulates cell fate by inducing DNA repair, cell cycle arrest, apoptosis, or cellular senescence. The activation of p53, therefore, is a good indicator of DNA damage and other cellular stresses. The CellSensor p53RE-bla HCT-116 cell line (Invitrogen) contains a stably integrated beta-lactamase reporter gene under control of the p53 response elements. The activation of the reporter gene under culture conditions can be detected by fluorescence intensity. This cell line was used to screen the Tox21 compound library in a 1536-well plate format and to identify agonists that activate the p53 signaling pathway. The cytotoxicity of the Tox21 compound library against the p53 RE-bla HCT-116 cell line was tested in parallel by measuring the intra cellular ATP content in the same wells.
Tox21 Assay Protocol Summary:
The p53RE-bla cells were dispensed at 4,000 cells/5 ul/well in 1536-well black wall/clear bottom plates using a Multidrop dispenser. After the assay plates were incubated at a 37 C/5% CO2 incubator for 5 hours, 23 nL of compounds dissolved in DMSO, positive controls or DMSO only was transferred to the assay plate by a pin tool. The plates were incubated at 37 C for 16 hours. After 1 uL of LiveBLAzerTM B/G FRET substrate was added using a Flying Reagent Dispenser, the plates were incubated at room temperature for 2 hours, and fluorescence intensity was measured by an Envision plate reader. For cell viability readout that measures cytotoxicity, 4 ul/well of CellTiter-Glo reagent was added into the assay plates using a Flying Reagent Dispenser. After 30 min incubation at room temperature, the luminescence intensity in the plates was measured using a ViewLux plate reader.

Compound | Potency
CCCCCCCCCCCCO | inactive
Cc1ccc(C)c(O)c1C | inactive
Cc1ccccc1C=O | inactive
OCCOCCOCCO | inactive
CC(C)OB(OC(C)C)OC(C)C | inactive
O=C(O)c1ccc(S(=O)(=O)N(Cl)Cl)cc1 | inactive
CCCCCC1C(=O)CCC1CC(=O)OC (stereo not given) | inactive
O=c1c(-c2ccc(O)cc2)coc2cc(O)cc(O)c12 | inactive
Nc1ccc(Cl)cc1Cl | inactive
CC1(C)NC(=O)N(c2ccc([N+](=O)[O-])c(C(F)(F)F)c2)C1=O | inactive
CC1(C)OC(=O)NC1=O | inactive
CCCCCNCCCCC | inactive
Cc1ccc(N)c([N+](=O)[O-])c1 | inactive
CCO[Si](CCCN)(OCC)OCC | inactive
COCC(C)N (stereo not given) | inactive
O=C(c1cc(O)c(O)c(O)c1)c1ccc(O)c(O)c1O | inactive
CC(C)(C)[C@@H](O)[C@@H](Cc1ccc(Cl)cc1)n1cncn1 | inactive
C[C@]12C=CC(=O)C=C1CC[C@@H]1[C@@H]2C(=O)C[C@@]2(C)[C@H]1CC[C@]2(O)C(=O)CO | inactive
CSc1ccc(Cl)cc1 | inactive
CCCCN(CCCC)CCCC | inactive

Compound | Potency
c1ccc2cc3ccccc3cc2c1 | inactive
C=CC(=O)OCCCCCCCC(C)C | inactive
O=C(O)CN(CC(=O)O)CC(=O)O | inactive
CCCCC1(COC(=O)CCC(=O)O)C(=O)N(c2ccccc2)N(c2ccccc2)C1=O | inactive
O=S(=O)(O)c1ccc2ccccc2c1 | inactive
Cc1ccc(S(=O)(=O)O)cc1 | inactive
O=C(O)c1ccc(O)cc1 | inactive
Clc1ccc(Sc2cc(Cl)c(Cl)cc2Cl)cc1 | inactive
Brc1cc(Oc2cc(Br)c(Br)c(Br)c2Br)c(Br)c(Br)c1Br | inactive
CCc1ccc(CCOc2ccc(CC3SC(=O)NC3=O)cc2)nc1 (stereo not given) | inactive
CCCCCC(=O)O | inactive
O=C(O)CCCC(=O)O | inactive
O=Cc1ccc(CO)o1 | inactive
O=c1[nH]c(=O)n([C@H]2C[C@H](O)[C@@H](CO)O2)cc1Br | inactive
c1ccc2c(c1)c1cccc3ccc4cccc2c4c31 | inactive
CC(=O)C1=C(C)[C@@H]2C[C@@]3(C1)[C@H](C)CC[C@H]3C2(C)C | inactive
Nc1ccc(O)c(C(=O)O)c1 | inactive
C[C@]12C[C@H](O)[C@H]3[C@@H](CCC4=CC(=O)CC[C@@]43C)[C@@H]1CC[C@@H]2C(=O)CO | inactive
NC(CO)(CO)CO | inactive
CCCCCCC(C)(C)S | inactive
